Data from PubChem BioAssay (NCI).
The panel holds about 83,000 compounds, 20% with a hit somewhere; the sample as a whole holds those more often.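 48-hour exposure, single concentration, 96-well plates; percent growth endpoint where 0 means no net growth. Active: below 10.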 Values without a mark were called inactive. Calls of active or inactive are those of the source.

Tests used:
Experiment in all cases: NCI-60 one-dose screen, 48 h (100 = growth as untreated, 0 = no growth, -100 = all killed)
Settings in all cases: 10 µM unless noted
[1] = system: DU-145 prostate
[2] = system: K-562 leukemia
[3] = system: MALME-3M melanoma
[4] = system: MDA-MB-231 breast
[5] = system: RXF 393 renal
[6] = system: SF-268 CNS
[7] = system: SF-295 CNS
[8] = system: SF-539 CNS
[9] = system: UACC-257 melanoma
[10] = system: M14 melanoma
[11] = system: HCT-15 colon
[12] = system: HT29 colon
[13] = system: SNB-75 CNS
[14] = system: SNB-19 CNS
[15] = system: U251 CNS
[16] = system: PC-3 prostate
[17] = system: SK-MEL-5 melanoma
[18] = system: UACC-62 melanoma
[19] = system: LOX IMVI melanoma
[20] = system: SK-MEL-28 melanoma

## CCCn1cnc2c(c1=N)C(c1ccc(Cl)cc1)c1sc3c(C)cccc3c1O2 (stereo not given)
[1]
  growth: 19.7%
[2]
  growth: 7.73% (active)
[3]
  growth: 59.5%
[4]
  growth: 28.6%
[5]
  growth: -4.19% (active)
[6]
  growth: 41.1%
[7]
  growth: -6.66% (active)
[8]
  growth: -21.1% (active)
[9]
  growth: 86.5%
[10]
  growth: 8.06% (active)
[11]
  growth: 13%
[12]
  growth: 5.11% (active)
[13]
  growth: 26.7%
[14]
  growth: 26.5%
[15]
  growth: 19.4%
[16]
  growth: 6.9% (active)
[17]
  growth: 28.7%
[18]
  growth: 5.02% (active)
[19]
  growth: 19.6%
[20]
  growth: 60.9%

## CCCn1cnc2c(c1=N)C(c1ccc(F)cc1)c1sc3c(CC)cccc3c1O2 (stereo not given)
[1]
  growth: 4.9% (active)
[2]
  growth: 6.04% (active)
[3]
  growth: 54.6%
[4]
  growth: -19.8% (active)
[5]
  growth: -17.3% (active)
[6]
  growth: 18.8%
[7]
  growth: 7.42% (active)
[8]
  growth: -25.6% (active)
[9]
  growth: 65.5%
[10]
  growth: 13.3%
[11]
  growth: 12.6%
[12]
  growth: 9.3% (active)
[13]
  growth: 14.8%
[14]
  growth: 15.3%
[15]
  growth: 18.5%
[16]
  growth: 24%
[17]
  growth: -12.2% (active)
[18]
  growth: 14%
[19]
  growth: 5.54% (active)
[20]
  growth: 40.4%

## CCCC(=O)NC(c1cccnc1)c1cc(C(C)(C)C)c2cccnc2c1O (stereo not given)
[1]
  growth: 31.8%
[2]
  growth: 12.5%
[3]
  growth: 25%
[4]
  growth: 34.6%
[5]
  growth: 53.6%
[6]
  growth: 24.2%
[7]
  growth: 17%
[8]
  growth: 13.4%
[9]
  growth: 4.98% (active)
[10]
  growth: 3.19% (active)
[11]
  growth: 35.4%
[12]
  growth: 34%
[13]
  growth: 37.4%
[14]
  growth: 31.6%
[15]
  growth: 18.6%
[16]
  growth: 44.1%
[17]
  growth: -15.4% (active)
[18]
  growth: 7.53% (active)
[19]
  growth: 20.3%
[20]
  growth: 24.6%

## O=C1C(c2ccccc2)=C(N2CCc3ccccc32)OC1(Cl)Cl
[1]
  growth: 69.4%
[2]
  growth: 8.28% (active)
[3]
  growth: -27.3% (active)
[4]
  growth: 82%
[5]
  growth: 33.3%
[6]
  growth: 83.1%
[7]
  growth: 83.6%
[8]
  growth: 75.8%
[9]
  growth: 91.4%
[10]
  growth: 62.2%
[11]
  growth: 21.1%
[12]
  growth: 37.4%
[13]
  growth: 74.3%
[14]
  growth: 84.9%
[15]
  growth: 85.8%
[16]
  growth: 69.5%
[17]
  growth: 99.8%
[18]
  growth: 81.4%
[19]
  growth: 56.7%
[20]
  growth: 31.8%

## NC(=O)c1cccc(-n2ccc3cc(NC(=O)Nc4ccc(N5CCOCC5)c(C(F)(F)F)c4)ccc32)n1
[1]
  growth: 13.2%
[2]
  growth: -22.9% (active)
[3]
  growth: 12.3%
[4]
  growth: 16%
[5]
  growth: -46.4% (active)
[6]
  growth: 3.3% (active)
[7]
  growth: -45.7% (active)
[8]
  growth: -20.5% (active)
[9]
  growth: 35.7%
[10]
  growth: 16.7%
[11]
  growth: 10.4%
[12]
  growth: 4.89% (active)
[13]
  growth: -24.4% (active)
[14]
  growth: 2.44% (active)
[15]
  growth: 0.717% (active)
[16]
  growth: 5.77% (active)
[17]
  growth: -79.6% (active)
[18]
  growth: -16.1% (active)
[19]
  growth: -10.9% (active)
[20]
  growth: -0.669% (active)

## CCNC(=O)N1CCc2cc(OC)c(OCCc3ccc(OC)c(N)c3)cc2C1c1cc(C)c(C)cc1C (stereo not given)
[1]
  growth: 38.7%
[2]
  growth: 20.5%
[3]
  growth: 45.5%
[4]
  growth: 53.1%
[5]
  growth: 22.5%
[6]
  growth: 40.7%
[7]
  growth: 18.3%
[8]
  growth: 26.4%
[9]
  growth: 50%
[10]
  growth: 27.9%
[11]
  growth: 14.7%
[12]
  growth: 21.9%
[13]
  growth: 22.1%
[14]
  growth: 34.6%
[15]
  growth: 28.4%
[16]
  growth: 36.7%
[17]
  growth: 27.7%
[18]
  growth: 23.1%
[19]
  growth: 7.03% (active)
[20]
  growth: 44.7%

## Cc1cc(-c2ccc(Cl)cc2)n(Cc2nnc(SCC(=O)Nc3ccc(S(N)(=O)=O)cc3)n2-c2ccc([N+](=O)[O-])cc2)n1
[1]
  growth: 101%
[2]
  growth: 64.3%
[3]
  growth: 92.9%
[4]
  growth: 93.3%
[5]
  growth: 75.9%
[6]
  growth: 95.6%
[7]
  growth: 73.4%
[8]
  growth: 97%
[9]
  growth: 98.5%
[10]
  growth: 85.5%
[11]
  growth: 68.3%
[12]
  growth: 90.9%
[13]
  growth: 129%
[14]
  growth: 84.6%
[15]
  growth: 88.4%
[16]
  growth: 56.5%
[17]
  growth: 95.9%
[18]
  growth: 77.4%
[19]
  growth: 88.4%
[20]
  growth: 97.4%

## CS(=O)(=O)c1ccc(-n2cc(/C=N/O)c(-c3ccccc3)n2)cc1
[1]
  growth: 83.9%
[2]
  growth: 64.5%
[3]
  growth: 97.2%
[4]
  growth: 72.4%
[5]
  growth: 78.6%
[6]
  growth: 70.9%
[7]
  growth: 87.3%
[8]
  growth: 71.1%
[9]
  growth: 90.1%
[10]
  growth: 98.1%
[11]
  growth: 76.6%
[12]
  growth: 97.4%
[13]
  growth: 87.7%
[14]
  growth: 71.2%
[15]
  growth: 72.1%
[16]
  growth: 71%
[17]
  growth: 21.2%
[18]
  growth: 66.6%
[19]
  growth: -79.5% (active)
[20]
  growth: 93.3%
